# BAZ2B block: BAZ2B (human) inhibition; Potency, µM (series often up to 114 µM), for the others: top-dose activity change, negative = inhibition, hits mostly inhibitors; 360,000 tested, 4.4% active; AlphaScreen BAZ2B-H3K14Ac peptide displacement; Q9UIF8; also: potency is read from the fitted curve at half-maximal effect; % is scaled to controls: 0 for no effect and ±100 for the full control effect; nearly all actives have a fitted effect of over 60% in size
#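 AlphaScreen luminescence quantifies BAZ2B engagement of H3K14Ac peptide; the protein and biotinylated peptide are both at 50 nM final, buffer PBS pH 7.4 with 0.01% Tween-20, all steps at room temperature.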
# Six1-Eya2 blk: Six1/Eya2 interaction inhibition; Q15475+O00167; AlphaScreen GST-Six1/His-Eya2 binding, biochemical; hits give low values; activity change, % (concentration not given with the values); 360,000 tested, 0.56% active; AID 651725; in the data active = activity change below about -65%; inconclusive = mostly about -30% to -63%; also: % is scaled to controls: 0 for no effect and ±100 for the full control effect
#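 Compounds are tested against tagged Six1 and Eya2 proteins bridged by glutathione donor and nickel acceptor beads; after a one-hour incubation at 37 °C without light, AlphaScreen emission is recorded.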
# JMJD2A Tudor inh: blocks the human JMJD2A Tudor domain. O75164. AlphaScreen JMJD2A-Tudor / H3K4me3 peptide binding. Potency, µM (highest dose often 114 µM), inactives show at the top dose activity change, negative = inhibition, usual class: inhibitors. 390,000 tested, 4.4% active. AID 504339; also: potency is read from the fitted curve at half-maximal effect; % is scaled to controls: 0 for no effect and ±100 for the full control effect; nearly all actives have a fitted effect of over 50% in size
# CtBP-E1A inh: inhibitors of CtBP/E1A interaction | AlphaScreen GST-E1A/His-CtBP binding, 1536-well; hits give low values | activity change, % (no concentration beside the values) | 340,000 tested, 0.49% active; in the data active = activity change below about -65%; inconclusive = mostly about -30% to -63%; also: % is scaled to controls: 0 for no effect and ±100 for the full control effect
#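 Steps: dispense buffer (Tris pH 8.0, NaCl 300 mM, TCEP 1 mM, BSA, Tween 20); add 5X protein mix (GST-E1A, His-CtBP, 125 nM each); pin 23 nL compound; 2 h at 37 °C, dark; add 5X beads (50 ug/mL); 1 h; read.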
# G9a block: blocks human histone lysine methyltransferase G9a | AID 504332 | G9a H3K9 monomethylation, AlphaScreen, 2 h | Q96KQ7 | 350,000 tested, 8.8% active | Potency, µM (top dose mostly 102 µM), for the others: at the top dose activity, negative = inhibition, actives largely listed as inhibitors; also: potency is read from the fitted curve at half-maximal effect; % is scaled to controls: 0 for no effect and ±100 for the full control effect; nearly all actives have a fitted effect of over 75% in size
# Target sequence (Q96KQ7 913-1193 limits assumed): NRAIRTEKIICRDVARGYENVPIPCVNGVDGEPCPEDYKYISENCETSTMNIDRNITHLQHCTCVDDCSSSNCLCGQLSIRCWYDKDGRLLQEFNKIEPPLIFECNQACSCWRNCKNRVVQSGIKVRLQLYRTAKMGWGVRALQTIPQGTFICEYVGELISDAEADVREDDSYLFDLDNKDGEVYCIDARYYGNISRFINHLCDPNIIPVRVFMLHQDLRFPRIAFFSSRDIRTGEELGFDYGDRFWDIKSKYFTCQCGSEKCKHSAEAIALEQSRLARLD
#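 Step 1: enzyme (final 20 nM) with compound, 15 min RT. Step 2: substrate peptide 500 nM and SAM 20 uM, 2 h RT. Step 3: anti-H3K9me1 antibody and AlphaScreen beads, 10 min, then plate read.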
# HP1b binding inh: HP1-beta chromodomain-methylated histone interaction inhibition | P83916 | AlphaScreen HP1-beta / biotin-H3K9me3 peptide binding | Potency, µM (highest dose often 114 µM), for inactives: top-dose activity change, negative = inhibition, most hits filed as inhibitors | 390,000 tested, 0.56% active | AID 540317; also: potency is read from the fitted curve at half-maximal effect; nearly all actives have a fitted effect of over 70% in size
# Target sequence (P83916 whole entry, looked up): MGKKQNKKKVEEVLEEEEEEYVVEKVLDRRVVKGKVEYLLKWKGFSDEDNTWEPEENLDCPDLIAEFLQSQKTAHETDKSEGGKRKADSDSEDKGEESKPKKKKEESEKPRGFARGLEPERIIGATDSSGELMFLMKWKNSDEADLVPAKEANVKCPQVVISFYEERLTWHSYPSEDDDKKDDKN
#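 HP1-beta protein (50 nM final) preincubated 30 min at room temperature with biotinylated H3(1-18)K9me3 peptide (50 nM) in PBS pH 7.4, 0.01% Tween-20, then compound added for 30 min. AlphaScreen streptavidin donor/nickel chelate acceptor beads (10 ug/mL final), 30 min dark, luminescence read.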
# Active calls of the source: *; ? = inconclusive; / = not tested or not shown; [ ] = dose if it differs, or a comment. Shown are actives, neighbours in structure and some others; about 10% of the full set was active somewhere. Unless noted, calls follow the shape of the dose curve; as a rule, active = well fitted inhibition curve with a large enough effect; inconclusive = small, poorly fitted or top-dose-only effect; inactive = no such curve, though single readings can be large or run the other way.
SMILES,BAZ2B block,Six1-Eya2 blk,JMJD2A Tudor inh,CtBP-E1A inh,G9a block,HP1b binding inh
CSCCC(NS(=O)(=O)Cc1ccccc1)C(=O)NNc1ccccc1 (stereo not given),/,-0.1,/,6.6,/,/
Nc1ccc2nc(-c3ccccn3)[nH]c2c1,44.7µM*,-75.2*,?,-70.3*,?,25.2%
COc1cccc([C@@H]2Oc3ccc(Br)cc3C(=O)[C@H]2OC(=O)NC2CCCC2)c1,-19.8%,-7.9,-1.4%,-2.3,-7.3%,48.3%
CC1=C(C(N)=O)C(c2ccccc2)n2nc(-c3ccncc3)nc2N1 (stereo not given),14.7%,1.2,-7.4%,16.0,-9.8%[59 µM],17.7%
COc1ccccc1-n1cc(-c2ccccc2)[nH]c1=S,?,-8.7,?,/,10µM*,14.0%
COc1ccc(CCNC(=O)c2cc3c(=O)n(C)c4cc(Cl)ccc4c3s2)cc1OC,/,/,-14.3%,/,-20.6%[59 µM],15.1%
c1ccc2cc(OCCOCCOc3ccc4ccccc4c3)ccc2c1,19.4%,2.6,123.1%,9.5,12.6%,98.8%
Brc1ccc(CNc2cc3c(cc2Br)OCCO3)cc1,31.6µM*,?,?,-19.7,44.7µM*,?
NC(=S)C1COc2ccccc2O1 (stereo not given),-8.9%,7.5,2.4%,-2.6,44.7µM*,-7.4%
COc1ccccc1Nc1nc2c(s1)CCC2,-36.2%,-3.1,-21.9%,-6.4,25.1µM*,-4.6%
O=C(Oc1cc(=O)n2ccccc2n1)c1ccccc1,-1.5%,-4.8,-6.3%,11.8,17.8µM*,46.7%
O=C(NCCCNC(=O)c1ccccc1F)c1ccco1,-7.8%,-0.9,-3.4%,-0.6,9.5%,25.7%
Cc1cc(=O)oc2cc(NC(=O)C(C)Oc3ccc(F)cc3)ccc12 (stereo not given),5.7%,6.6,-18.6%,0.8,44.7µM*,9.5%
Cc1ccc(CN(C)C(=O)C2CCCN2C(=O)c2cccs2)o1 (stereo not given),-23.4%,1.4,-20.1%,2.4,44.7µM*,-3.0%
O=C1C=CC(=O)N1CCNc1ncc(C(F)(F)F)cc1Cl,-30.2%,-0.2,?,10.2,2.51µM*,-1.4%
CCn1cc([N+](=O)[O-])c(C(=O)N2N=C(c3ccccc3)CC2c2ccc([N+](=O)[O-])cc2)n1 (stereo not given),-30.5%,-17.2,-32.3%[57.1 µM],-14.2,-38.5%,30.3%
O=C(NCCNC(=O)c1ccco1)c1ccc(F)cc1,-10.2%,1.1,-3.4%,11.5,-1.7%,0.4%
CCS(=O)(=O)N1CCN(c2cc3c(cc2[N+](=O)[O-])n(C)c(=O)n3C)CC1,56.2µM*,-1.5,-30.5%,-10.4,?,-21.7%
O=C(NCCCn1ccnc1)C(F)(F)C(F)(F)C(=O)NCCCn1ccnc1,20µM*,-24.9,?,-17.8,14.1µM*,40.3%
CC(=NOC(=O)c1ccc(I)cc1)c1nccs1,/,-3.1,/,-7.3,/,/
Cc1nc(SCC(=O)N2c3ccccc3NC(=O)CC2C)c2c(C)c(C)sc2n1 (stereo not given),4.9%,-3.3,-13.1%,-8.9,44.7µM*,33.4%
CCOc1cc(/C=C2/SC(=S)N(C)C2=O)ccc1Oc1ccc([N+](=O)[O-])cc1[N+](=O)[O-],?,/,/,/,-26.7%,/
COc1cccc([C@@H]2Oc3ccc(OC)cc3C(=O)[C@H]2O)c1,10.3%,3.9,-9.1%,-1.9,79.4µM*,33.9%
Cc1c(NC(=O)C(C)OC(=O)c2cc(-c3cccc4ccccc34)nc3ccccc23)c(=O)n(-c2ccccc2)n1C (stereo not given),-4.7%,-2.6,-27.1%,-12.6,11.2µM*,-2.7%
Cc1ccc(C)c(CN2CCCNC2=O)c1,?,-2.1,-14.7%,3.4,44.7µM*,20.8%
Cc1c(C#N)c(O)n(CCO)c(=O)c1N=Nc1ccc2c(c1)COC2=O,-17.5%,-15.4,-34.4%,-1.0,50.1µM*,-18.0%
